CYP2C19 inhib – human CYP2C19 inhibition. 21% of 96,000 active. AID 778. CYP2C19 Supersomes, luciferin-H EGE luminescence, 30 min. inhibition, % at 5 µM. P33261;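 active means CYP2C19 inhibition above a set limit at 5 µM in the primary screen, cut at about 50% in these data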;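 further: plate controls were negative control wells for no effect and 2.5 mM tranylcypromine positive control for full effect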
Target sequence (P33261 whole entry, looked up): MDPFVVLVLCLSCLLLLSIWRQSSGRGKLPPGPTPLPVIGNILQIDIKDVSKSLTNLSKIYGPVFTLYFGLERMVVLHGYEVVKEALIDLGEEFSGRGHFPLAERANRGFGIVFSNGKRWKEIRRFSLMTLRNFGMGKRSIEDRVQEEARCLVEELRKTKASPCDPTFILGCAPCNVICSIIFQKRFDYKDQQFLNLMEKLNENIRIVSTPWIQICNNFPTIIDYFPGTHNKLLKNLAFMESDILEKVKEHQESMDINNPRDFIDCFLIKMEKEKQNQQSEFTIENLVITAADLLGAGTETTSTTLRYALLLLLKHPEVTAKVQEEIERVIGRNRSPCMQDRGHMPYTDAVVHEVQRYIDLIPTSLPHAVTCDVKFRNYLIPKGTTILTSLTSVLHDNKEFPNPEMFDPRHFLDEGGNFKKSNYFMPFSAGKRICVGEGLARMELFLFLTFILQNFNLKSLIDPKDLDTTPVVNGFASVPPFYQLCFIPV
EphB4 ephrin blk – EphB4-ephrin-B2 interaction antagonism. EphB4 LBD / TNYL-RAW-Alexa532 peptide, fluorescence polarization. inhibition, % at 7 µM. 0.15% of 97,000 active;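 active means inhibition above the screen-wide mean inhibition plus 3 SD, cut at about 15% in these data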;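 further: 0% = DMSO wells and 100% = excess unlabeled TNYL-RAW peptide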
CYP2C19 activ – activators of human cytochrome P450 2C19 | P33261 | 96,000 tested, under 10 active | activation factor at 5 µM | recombinant CYP2C19, luciferin-H EGE luminescence; hits give high values; 0 = fully inhibited enzyme, 1 = untreated enzyme;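 active means activation factor of at least 2 at 5 µM in the primary screen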;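 further: 0 = wells with 2.5 mM tranylcypromine and 1 = vehicle-only wells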
CYP2C9 act – increases human cytochrome P450 2C9 activity; P11712; recombinant CYP2C9, luciferin-H conversion, luminescence; hits give high values; factor 1 = untreated enzyme, 0 = blocked; activation factor at 5 µM; 1.4% of 96,000 active; AID 1024;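 active means activation factor of 2 or more for CYP2C9 at a 5 µM dose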;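 further: 0 = sulfaphenazole-blocked wells and 1 = vehicle-only wells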
CYP2C9 inhib – inhibitors of human CYP2C9. P11712. CYP2C9 Supersomes, luciferin-H conversion, luminescence. inhibition, % at 5 µM. 20% of 96,000 active. AID 777;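 active means blocking of liver enzyme CYP2C9 beyond about 50% at 5 µM, limit read from the data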
Starred values were filed as active, the others as inactive. Most compounds without a hit are left out; they make up all but 27% or so of the library.

`CCc1cccc(OCCCCNCCOC)c1` gave CYP2C19 inhib 2, EphB4 ephrin blk 4, CYP2C19 activ 1, CYP2C9 act 1 and CYP2C9 inhib 4.
Screening CC(=O)NCC(=O)NC1(C(=O)NC2CCCC2)CCCCC1 returned CYP2C19 inhib 2, CYP2C19 activ 1, CYP2C9 act 1 and CYP2C9 inhib -3.
CC1CCN(S(=O)(=O)c2ccc(-c3nnc(SCc4cccnc4)o3)cc2)CC1 was read as CYP2C19 inhib 45, EphB4 ephrin blk -11, CYP2C19 activ 0.5, CYP2C9 act 0.6 and CYP2C9 inhib 42.
For Cc1ccc(-c2noc(CCC(=O)N3CCN(c4cccc(C(F)(F)F)c4)CC3)n2)cc1 the results were CYP2C19 inhib 77*, CYP2C19 activ 0.2, CYP2C9 act 0.1 and CYP2C9 inhib 93*.
`Cc1nn(C(C)C(=O)NNC(=S)Nc2ccc(Cl)cc2)c(C)c1[N+](=O)[O-]` (stereo unspecified) gave CYP2C19 inhib 0, EphB4 ephrin blk 1, CYP2C19 activ 1, CYP2C9 act 0.4 and CYP2C9 inhib 64*.
CCn1c(SCC(=O)c2[nH]c(C)c(C(C)=O)c2C)nnc1-c1ccncc1 was read as CYP2C19 inhib 66*, EphB4 ephrin blk -11, CYP2C19 activ 0.3, CYP2C9 act 0.9 and CYP2C9 inhib 8.
For O=C(Nc1nnc(N2CCCCCC2)s1)c1cc(-c2ccc(Br)cc2)on1 the results were CYP2C19 inhib -19, EphB4 ephrin blk -5, CYP2C19 activ 1.2, CYP2C9 act 0.8 and CYP2C9 inhib 15.
Screening O=C(c1sccc1-n1cccc1)N1CCCC1 returned CYP2C19 inhib -4, EphB4 ephrin blk 1, CYP2C19 activ 1, CYP2C9 act 1.2 and CYP2C9 inhib -24.
C=CCNc1nc(-c2ccc(OC)cc2OC)cs1 was read as CYP2C19 inhib 57*, EphB4 ephrin blk 4, CYP2C19 activ 0.4, CYP2C9 act 1.1 and CYP2C9 inhib -8.
Screening S=C(NCc1ccco1)N1CCN(C(c2ccccc2)c2ccccc2)CC1 returned CYP2C19 inhib 35, EphB4 ephrin blk -2, CYP2C19 activ 0.7, CYP2C9 act 0.3 and CYP2C9 inhib 72*.
`CCCN1C(=O)C(O)(CC(=O)c2cccc(OC)c2)c2ccccc21` (stereo unspecified) gave CYP2C19 inhib 87*, EphB4 ephrin blk -6, CYP2C19 activ 0.1, CYP2C9 act 0.6 and CYP2C9 inhib 41.
Screening Oc1c(-c2cc(-c3ccco3)[nH]n2)ccc2ccccc12 returned CYP2C19 inhib 35, EphB4 ephrin blk -4, CYP2C19 activ 0.6, CYP2C9 act 0.3 and CYP2C9 inhib 74*.
For CC1Cc2ccccc2N1Cc1cc(=O)n2ccsc2n1 (stereo unspecified) the results were EphB4 ephrin blk 3.
Cc1ccc(-c2nn(C)c(=O)c3ccccc23)cc1S(=O)(=O)N1CCOCC1 was read as EphB4 ephrin blk 2.
`CCc1ccc(CC)c(S(=O)(=O)Nc2ccc(O)c(C(=O)O)c2)c1` gave CYP2C19 inhib 6, EphB4 ephrin blk -2, CYP2C19 activ 0.9, CYP2C9 act 0.2 and CYP2C9 inhib 77*.
Screening Cc1cccc(C)c1NC(=O)Cn1c(CN2CCCCC2)nc2ccccc2c1=O returned EphB4 ephrin blk 3.
For COC(=O)c1ccccc1NC(=O)CSc1nnc(Cc2ccc(Cl)cc2)o1 the results were CYP2C19 inhib 91*, EphB4 ephrin blk -1, CYP2C19 activ 0.1, CYP2C9 act 0.2 and CYP2C9 inhib 82*.
`CCOC(=O)c1cc(-c2ccc(OC)cc2)nc2c1c(C)nn2CCC#N` gave CYP2C19 inhib 18, EphB4 ephrin blk -7, CYP2C19 activ 0.8, CYP2C9 act 0.8 and CYP2C9 inhib 19.
Screening Cc1cccc(NC(=S)NC(=O)/C=C/c2ccco2)n1 returned CYP2C19 inhib 50, EphB4 ephrin blk 0, CYP2C19 activ 0.5, CYP2C9 act 0.5 and CYP2C9 inhib 55*.
COc1cc2c(cc1OC)C(c1cccc([N+](=O)[O-])c1)N(C(=O)c1ccc(F)cc1)CC2 (stereo unspecified) was read as CYP2C19 inhib 81*, EphB4 ephrin blk 6, CYP2C19 activ 0.2, CYP2C9 act 0.3 and CYP2C9 inhib 65*.
For CCOCCCNS(=O)(=O)c1ccc2c(c1)OCCO2 the results were CYP2C19 inhib 29, EphB4 ephrin blk 5, CYP2C19 activ 0.7, CYP2C9 act 1.5 and CYP2C9 inhib -49.
`CCN(CC)C(=O)CC(c1ccccc1)c1ccco1` (stereo unspecified) gave CYP2C19 inhib 21, EphB4 ephrin blk 2, CYP2C19 activ 0.8, CYP2C9 act 1 and CYP2C9 inhib 5.
CC(=O)c1ccc(OCC(O)CN2CCN(Cc3ccc4c(c3)OCO4)CC2)cc1 (stereo unspecified) was read as CYP2C19 inhib 46, EphB4 ephrin blk -5, CYP2C19 activ 0.5, CYP2C9 act 0.8 and CYP2C9 inhib 17.
Screening Cn1c(SCC2CCCO2)nnc1-c1ccncc1 (stereo unspecified) returned CYP2C19 inhib 66*, EphB4 ephrin blk 0, CYP2C19 activ 0.3, CYP2C9 act 1.1 and CYP2C9 inhib -7.
`O=C1CC(SCc2nc3ccccc3[nH]2)C(=O)N1c1ccc(Cl)cc1` (stereo unspecified) gave CYP2C19 inhib 32, EphB4 ephrin blk 0, CYP2C19 activ 0.7, CYP2C9 act 0.8 and CYP2C9 inhib 25.
Screening Cc1cc(C(=O)Nc2cccc(C(=O)O)c2)oc1C returned CYP2C19 inhib 66*, CYP2C19 activ 0.3, CYP2C9 act 0.7 and CYP2C9 inhib 28.
For O=C(CSc1nnnn1C1CCCC1)NCc1ccc2c(c1)OCO2 the results were CYP2C19 inhib 36, EphB4 ephrin blk 4, CYP2C19 activ 0.6, CYP2C9 act 0.4 and CYP2C9 inhib 61*.
Screening COc1ccc(COc2ccsc2C(=O)Nc2ccc(Cl)cc2)cc1 returned CYP2C19 inhib 10, EphB4 ephrin blk -5, CYP2C19 activ 0.9, CYP2C9 act 0.4 and CYP2C9 inhib 59*.
`CC(C)CNCC(=O)N1c2ccccc2Sc2ccccc21` gave CYP2C19 inhib -1, EphB4 ephrin blk 2, CYP2C19 activ 1, CYP2C9 act 0.9 and CYP2C9 inhib 5.
For CCC(=O)Nc1ccc(NC(=O)CN2CCCC(C)C2)c(Cl)c1 (stereo unspecified) the results were CYP2C19 inhib 3, EphB4 ephrin blk -6, CYP2C19 activ 1, CYP2C9 act 0.9 and CYP2C9 inhib 6.

From PubChem BioAssay
